Experimental data reported in paper PMC5540273 (PLoS ONE, 2017).

test system: CDKL3; settings: concentration: 1 μM, replicates: in singlicate; n = 1
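Note: KINOMEscan kinase panel screen.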

Point of comparison: Cn1cc(-c2cnc(N)c3c(-c4ccc5c(c4)CCN5C(=O)Cc4ccccc4)csc23)cn1 [GSK2593074], “%Inh” value 4%. Against it:
- N#CC1(c2cccc(C(=O)Nc3cccc(Oc4ccc5nc(NC(=O)C6CC6)sc5n4)c3)c2)CC1 — higher, 79%
- Cc1ccc(C)c(NC(=O)Nc2ccc(C)c(-c3ccc(C(=O)Nc4ccncc4)cc3)c2)c1 [GSK1398473] — lower, 0%
- O=C(Nc1n[nH]c2nc(-c3ccccc3O)ccc12)C1CC1 [SB-711880] — higher, 17%
- CCn1c(-c2nonc2N)nc2c(-c3ccccc3)ncc(OCCCN)c21.O=C(O)C(F)(F)F.O=C(O)C(F)(F)F [GSK260205] — lower, 0%
- Cl.Cl.NC(CNC(=O)c1cc(Br)c(-c2ccnc3[nH]ccc23)s1)c1ccccc1 (stereo not shown) [GSK1322949] — lower, 0%
- CCOc1nccc(-c2c(-c3ccc(F)cc3)ncn2C2CCNCC2)n1 [SB-249175] — higher, 17%
- COc1cccc2c(-c3ccncc3)c(-c3ccc(F)cc3)nn12 [GW468513] — lower, 0%
- CC(C)c1nc(-c2cccc(NS(=O)(=O)c3c(F)cccc3F)c2)c(-c2ccnc(Nc3ccc(N4CCOCC4)nc3)n2)s1.Cl [GSK1723980] — higher, 24%
- O=C(Nc1n[nH]c2cc(-c3cccs3)ccc12)C1CC1 [SB-731284] — lower, 0%
- Cc1ccc(NC(=O)c2cccc(N3CCCCC3)c2)cc1-c1ccc(C(=O)NCC2CC2)cc1 [GSK1917008] — lower, 0%
- Cl.O=C(Nc1ccc(Oc2ccc3[nH]c(NC(=O)c4ccco4)nc3c2)cc1)Nc1cc(C(F)(F)F)ccc1F [GW683134] — lower, 0%
- Cn1cc(-c2ccc3c(c2)CCN3C(=O)Cc2cc(F)cc(C(F)(F)F)c2)c2c(N)ncnc21 [GSK2635225] — lower, 0%
- COc1cc(Nc2nccc(N3CCC(NS(=O)(=O)c4ccc(NC(C)=O)cc4)CC3)n2)cc(OC)c1OC [GSK1379825] — lower, 0%
- O=C1NC(=O)C(c2ccccc2Cl)=C1Nc1cccc(Cl)c1 [SB-342409] — lower, 0%
- Cc1cc(-c2ccnc(Nc3cccc(C#N)c3)n2)cc(C)c1O [GSK1440913] — higher, 99.1%
- CC(C)NCC(Cc1ccccc1)NC(=O)c1cc(Br)c(-c2ccnc3[nH]ccc23)s1.Cl.Cl (stereo not shown) [GSK1383281] — lower, 0%
- Nc1ncc(-c2ccc3nccc(-c4ccncc4)c3c2)cc1S(=O)(=O)N1CCCCC1 [GSK1693850] — lower, 0%
- COc1cc(Nc2ccnc3cc(-c4ccncc4)ccc23)cc(OC)c1OC.Cl [GW494610] — higher, 11%
- COC(=O)Nc1nc2ccc(Oc3ccc(NC(=O)Nc4cc(C(F)(F)F)ccc4F)cc3)cc2[nH]1.Cl [GW654607] — higher, 100%
- c1ccc(Oc2ccc(Nc3ccnc4cc(-c5ccc(CN6CCCCC6)o5)ccc34)cc2)nc1 [GW567143] — lower, 0%
- COc1cccc(CC(=O)N2CCc3cc(-c4cn(C)c5ncnc(N)c45)ccc32)c1 [GSK2608899] — lower, 0%
- COc1ccc(C)c(Nc2ccnc(Nc3ccc(-c4cnc[nH]4)cc3)n2)c1.Cl [GW784041] — lower, 0%
- CCNC(=O)/C=C/c1n[nH]c2cc(Sc3ccccc3C(=O)NC)ccc12 — higher, 17%
- Cl.N#CCc1ccc(Nc2nccc(Nc3ccc(Oc4ccccc4)cc3)n2)cc1 [GW639905] — lower, 0%
- CC(=O)Nc1cn2nc(Oc3cccc(NC(=O)c4cccc(C(F)(F)F)c4)c3)ccc2n1 — higher, 6%
- CCNc1nccc(-c2c(-c3ccc(F)cc3)ncn2C2CCN(C)CC2)n1 — lower, 0%
- COC(=O)Nc1nc2cc(Oc3ccc(NC(=O)Nc4cccc(SC)c4)cc3)ccc2[nH]1.Cl [GW697999] — lower, 0%
- Fc1cc(Cl)ccc1Nc1ccnc2cc(-c3ccc(CN4CCOCC4)o3)ccc12 [GW560109] — lower, 0%
- NCCC(NC(=O)c1cc(Br)c(-c2ccnc3[nH]ccc23)s1)c1ccccc1.O=C(O)C(F)(F)F.O=C(O)C(F)(F)F (stereo not shown) [GSK1307810] — lower, 0%
- Cc1ccc(O)cc1Nc1ccnc2cc(-c3ccc(CN4CCCCC4)o3)ccc12 [GW557777] — higher, 5%
- CCn1cnc2c(NCc3ccccc3)ncnc21 [SKF-96418] — higher, 12%
- CN(c1ccc(F)c(NC(=O)c2cccc(OC(C)(C)C#N)c2Cl)c1)c1ccc2nc(NC(=O)C3CC3)sc2n1 — lower, 0%
- Cn1cc(-c2ccc3c(c2)CCN3C(=O)Cc2cc(F)cc(F)c2F)c2c(N)ncnc21 [GSK2634140] — lower, 0%
- CN(C)c1ncnc2nc[nH]c12 [SKF-31736] — lower, 0%
- O=C(O)C(F)(F)F.O=c1[nH]ccc2nc(N[C@@H]3CCNC3)nc(Nc3ccc4c(c3)S(=O)(=O)CC4)c12 [GSK2181306] — lower, 0%
- Cc1ccc(NC(=O)c2ccc(Cl)c(Cl)c2)cc1-c1ccc(C(=O)Nc2ccncc2)cc1 [GSK1398460] — lower, 0%
